Results on 92 compounds are retold here after PubChem BioAssay AID1851 (National Center for Advancing Translational Sciences (NCATS), 2009).

Molecules are shown by their SMILES. Values joined by “and” are separate entries in the source; they are usually repeats but may differ in a detail not shown here. Identical values can stand only once. In all, about 16,000 compounds went through this assay and about 5,700 (36%) were called active. Inconclusive results (about 24%) are left out. The list shows a part of the results. A number with no mark means an inactive call. Calls follow the shape of the dose curve; as a rule, active = well fitted curve in the direction sought with a large enough effect; inconclusive = small, poorly fitted or top-dose-only effect, or effect the other way; inactive = no such curve, though single readings can be large or run the other way.
% is scaled to controls: 0 for no effect and ±100 for the full control effect.

The target in this assay is Cytochrome P450 1A2 (Homo sapiens) (UniProt P05177). Put plainly: Cytochrome panel assay with activity outcomes. Particulars: recombinant CYP, pro-luciferin dealkylation, luminescence, p450-cyp1a2; series mostly up to 57.1 µM.
Cytochrome P450 1A2 (Homo sapiens), sequence (P05177 whole entry, looked up): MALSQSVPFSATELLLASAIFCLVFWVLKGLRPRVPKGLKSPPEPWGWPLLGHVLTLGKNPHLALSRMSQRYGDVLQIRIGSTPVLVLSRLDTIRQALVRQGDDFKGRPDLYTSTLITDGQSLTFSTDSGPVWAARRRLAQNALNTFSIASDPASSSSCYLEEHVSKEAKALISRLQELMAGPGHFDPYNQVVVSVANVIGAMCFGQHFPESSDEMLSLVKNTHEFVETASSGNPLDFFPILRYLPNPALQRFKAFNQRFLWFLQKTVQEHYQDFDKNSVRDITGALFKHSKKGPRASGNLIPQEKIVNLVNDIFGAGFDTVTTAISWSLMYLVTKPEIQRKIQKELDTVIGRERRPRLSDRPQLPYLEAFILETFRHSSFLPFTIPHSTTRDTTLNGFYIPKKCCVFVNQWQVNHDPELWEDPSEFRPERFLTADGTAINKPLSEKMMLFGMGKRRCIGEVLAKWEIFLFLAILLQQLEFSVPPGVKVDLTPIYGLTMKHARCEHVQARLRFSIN
In the case of `O=C(O)CNc1ccc(C(=O)O)cc1`, the activity, negative = inhibition was -15.1% [at 11.4 µM].

As to `CC(C)NNC(=O)c1ccncc1`, the AC50 (as a rule, the concentration at which the activity in the assay is half-maximal) was “inactive”.

With `CC(=O)N(/N=C1\Sc2ccccc2C1=O)c1ccccc1`, the AC50 was 2.24 µM (active).

Regarding `OCCCSCCO`, the activity, negative = inhibition was -19.1% [at 2.29 µM].

`O=C(c1cnc(-c2ccccc2)s1)c1ccc(Cl)cc1Cl`: the AC50 is 1.12 µM (active).

In the case of `Brc1ccccc1OCCOCCOc1cccc2cccnc12`, the AC50 was 2.24 µM (active).

As to `c1ccc(CN2c3ccccc3-c3nc4ccccc4n3C2c2ccccn2)cc1` (configuration not stated), the AC50 is 4.47 µM (active).

In the case of `Cc1ccc(C2CC(=O)c3cnc(N4CCc5ccccc5C4)nc3C2)cc1` (configuration not stated), the AC50 result is “inactive”.

With `Cc1ccc(-c2[nH]n3c(=O)c4c(nc3c2C)CCCC4)cc1`, the AC50 is 2.51 µM (active).

As for `CO[C@@H]1/C=C\CC(=O)N[C@@H](C)C(=O)OC[C@H](NS(=O)(=O)c2ccc(C)cc2)[C@H](C)/C=C\CC(=O)OC[C@H]1C`, the activity, negative = inhibition is 8.52% [at 11.4 µM].

In the case of `COC(=O)c1ccccc1NC(=O)c1cc2nc(C3CC3)cc(C(F)(F)F)n2n1`, the AC50 is 1.58 µM (active).

Consider `CN(C)CCNc1nc2c(c(=O)n(C)c(=O)n2C)n1C`, for which the activity, negative = inhibition was -7.73% [at 11.4 µM].

As to `COCCNc1nc(-c2ccccc2Cl)nc2ccccc12`, the AC50 was 0.126 µM (active).

Consider `c1ccc(-c2noc(-c3ccc4ccccc4c3)n2)cc1`, for which the AC50 was 3.16 µM (active).

Consider `COC(=O)c1cc2c(ccn2-c2ccc(F)cc2)n1CC(C)C`, for which the AC50 is 0.501 µM (active).

`COc1ccc(CCC(C)NC2C3CC4CC(C3)CC2C4)cc1` (configuration not stated): the AC50 entry is “inactive”.

For `O=c1cnc2cncnc2n1Cc1ccccc1`, the half-maximal activity concentration (AC50) was 25.1 µM (active).

Consider `Cn1c(=O)c2c(nc(Cc3ccccc3)n2CC(=O)O)n(C)c1=O`, for which the activity, negative = inhibition is -13.2% [at 2.29 µM].

As to `CC[N+](CC)(CC)CC[C@](O)(c1ccccc1)C1CCCCC1`, the activity, negative = inhibition was -11.1% [at 25.6 µM].

For the compound `CC(=O)Nc1ccc2c(c1)OCCOCCOc1cc(NC(C)=O)ccc1OCCOCCOCCO2`, the AC50 entry is “inactive”.

As for `CCOC(=O)CNc1c(-c2ccccc2)nc2ccc(Cl)cn12`, the concentration at half-maximal activity (AC50) was 1.58 µM (active).

`CCOc1ccc(-c2nnn(CC(=O)Nc3cc(OC)ccc3OC)n2)cc1OCC`: the AC50 entry is “inactive”.

With `Cn1c(C(=O)NCC2CCCO2)cc2c(=O)n3ccccc3nc21` (configuration not stated), the AC50 was 2.24 µM (active).

As for `COc1ccc(S(=O)(=O)Nc2ccc(S(=O)(=O)N3CCCCC3)cc2)cc1C`, the AC50 entry was “inactive”.

`COc1ccc2nc(/N=C\N(C)C)sc2c1`: the AC50 is 0.631 µM (active).

In the case of `Cc1nc(SCC(=O)c2ccc(Cl)s2)c2oc3ccccc3c2n1`, the AC50 was 0.141 µM (active).

With `Fc1ccc([C@H]2CCNC[C@H]2COc2ccc3c(c2)OCO3)cc1`, the AC50 was 3.16 µM (active).

As to `CCOc1ccc(C(CC(=O)O)NC(=O)COc2ccccc2)cc1` (configuration not stated), the AC50 entry was “inactive”.

`Cc1cccc(N2CCN(CC(=O)Nc3ccc(-n4cnnn4)cc3)CC2)c1C`: the AC50 entry was “inactive”.

As for `Cc1cccc(CNc2cc(-c3cccc(C#N)c3)ncn2)c1`, the concentration at half-maximal activity (AC50) is 0.158 µM (active).

`CC1CC/C(=C\c2ccc3c(c2)OCO3)C(=O)/C1=C/c1ccc2c(c1)OCO2` (configuration not stated): the concentration at half-maximal activity (AC50) is 3.55 µM (active).

As for `CCSC(=N)N`, the AC50 result is “inactive”.

Regarding `O=C(O)C1=CCNCC1`, the AC50 entry is “inactive”.

Turning to `Cc1ccc(Cn2ccc(NC(=O)c3cc4nc(-c5ccco5)cc(C(F)(F)F)n4n3)n2)cc1`, the AC50 entry is “inactive”.

In the case of `CCOc1ccc(NC(=O)C(=O)NCC2CCCN2CC)cc1` (configuration not stated), the AC50 result was “inactive”.

Consider `COCCCNC(=O)Cn1nc(-c2ccccc2OC)ccc1=O`, for which the AC50 entry was “inactive”.

Turning to `C[C@@H]1OC2C3=C(C(=O)[C@H]4O[C@@H]4[C@H]3O)[C@@H]1[C@H]1[C@H](C)OC=C3[C@H](O)[C@H]4O[C@H]4/C(=N\OCc4ccccc4)[C@@]321`, the activity, negative = inhibition is -13.5% [at 11.4 µM].

For the compound `Cc1nc2cnc(N3CCN(C)CC3)nc2n(Cc2ccc(F)cc2)c1=O`, the AC50 entry is “inactive”.

For the compound `COCCNc1nc(-c2ccccc2C)nc2ccccc12`, the AC50 is 1.26 µM (active).

Turning to `COc1ccc(-n2c(=O)c(-c3cccs3)nc3cnc(N4CCNCC4)nc32)cc1`, the AC50 is 5.01 µM (active).

Consider `CSc1nc2n(n1)C(c1cccc(F)c1)C(C(=O)Nc1ccc(C)cc1C)=C(C)N2` (configuration not stated), for which the AC50 result is “inactive”.

For the compound `O=C(NC[C@@H](O)CO)c1c(I)c(C(=O)NC[C@@H](O)CO)c(I)c(N(CCO)C(=O)CO)c1I`, the AC50 entry is “inactive”.

For the compound `O=S(=O)(O)c1ccc(-c2nnc(-c3ccccn3)nc2-c2ccc(S(=O)(=O)O)o2)o1`, the activity, negative = inhibition was -8.46% [at 11.4 µM].

As to `CCC(CC)C(=O)Nc1ccc(C)c(O)c1`, the AC50 is 12.6 µM (active).

On to `O=c1[nH]c(=O)c2nc3ccccc3nc2[nH]1`, for which the AC50 is 12.6 µM (active).

Take `COCCn1c(=O)c(-c2ccc(Cl)cc2)nc2cncnc21`: the AC50 was 0.2 µM (active).

In the case of `O=S(=O)(NCc1cc(-c2ccccc2Cl)no1)c1ccc(Cl)cc1`, the AC50 is 1 µM (active).

On to `Cn1cc(C(=O)c2ccc(Cl)cc2Cl)cc1C(=O)O`, for which the AC50 result was “inactive”.

On to `CCn1c(-c2ccccc2Cl)nn(CC(=O)Nc2ccc(OC)cc2)c1=S`, for which the AC50 entry is “inactive”.

For the compound `Cc1ccc(S(=O)(=O)N[C@H]2COC(=O)C/C=C\[C@@H](C)COC(=O)C/C=C\[C@@H]2C)cc1`, the activity, negative = inhibition is 0.253% [at 11.4 µM] and 8.99% [at 11.4 µM].

For the compound `CC(C)(C)CNC(CO)C12CC3CC(CC(C3)C1)C2` (configuration not stated), the AC50 result is “inactive”.

On to `CC[C@]1(c2ncc[nH]2)Cc2ccccc2O1`, for which the AC50 entry was “inactive”.

For `Cc1cccc(OCC(=O)N2CCC(N3CCCCCC3)CC2)c1`, the AC50 result was “inactive”.

With `COCCNc1nc(-c2ccccc2OC)nc2ccccc12`, the AC50 was 0.794 µM (active).

Regarding `COC(=O)C/C=C\[C@@H](C)[C@@H]1C=C[C@H](OC(C)=O)[C@H](COC(C)=O)O1`, the activity, negative = inhibition was -1.57% [at 11.4 µM].

`O=C(O)[C@@H]1CCCN1`: the activity, negative = inhibition is -12% [at 11.4 µM].

Turning to `COc1cccc(Nc2ncc3nc(C)c(=O)n(-c4ccccc4)c3n2)c1`, the AC50 was 5.01 µM (active).

Take `O=C(N/N=C/c1ccco1)c1ccccn1`: the AC50 is 6.31 µM (active).

With `CO[C@@H]1COC(=O)[C@H](C)NC(=O)[C@@H](C)COC(=O)CCC[C@H]1C`, the activity, negative = inhibition is -10.3% [at 11.4 µM].

With `CC(C)(C)CC(C)(C)c1ccc(OCOCCOCCO)c(Cc2cc(C(C)(C)CC(C)(C)C)cc(Cc3cc(C(C)(C)CC(C)(C)C)ccc3OCOCCOCCO)c2OCOCCOCCO)c1`, the AC50 result was “inactive”.

Regarding `O=C1c2ccccc2C(=O)N1CC1CCCO1` (configuration not stated), the half-maximal activity concentration (AC50) is 14.1 µM (active).

With `CCOc1nc(N=C(N)N)nc2c(C)cccc12`, the AC50 was 0.178 µM (active).

Take `CCc1sc(N(C(=O)Cc2ccccc2)c2cccc(F)c2)nc1-c1ccc(C)cc1`: the AC50 result was “inactive”.

`O=C(O)c1cscc1Cc1cccs1`: the activity, negative = inhibition was -18.8% [at 11.4 µM].

As to `CC(C)[C@@H](OCc1ccccc1)[C@H](C)/C=N\O[C@@H](C)c1cn([C@H](CO)Cc2ccccc2)nn1`, the activity, negative = inhibition was -2.54% [at 11.4 µM] and -7.97% [at 11.4 µM].

On to `COC(=O)c1cc(C#N)c(Oc2ccc(OC)cc2)nc1C`, for which the half-maximal activity concentration (AC50) was 4.47 µM (active).

As to `c1csc(CNc2ncncc2-c2ccoc2)c1`, the AC50 is 2 µM (active).

On to `O=C1CCC=C1[C@@H](O)CCc1ccccc1`, for which the activity, negative = inhibition was -4.4% [at 11.4 µM].

As for `Cc1ccc(S(=O)(=O)NCCn2c(C)cc3ccccc32)cc1`, the AC50 is 15.8 µM (active).

Regarding `COc1ccc(-n2c(=O)c(C)nc3cnc(N4CCOCC4)nc32)cc1`, the AC50 is 12.6 µM (active).

Take `CC(Oc1ccc(Cl)cc1Cl)C(=O)/C=C/N(C)C` (configuration not stated): the AC50 is 7.08 µM (active).

On to `Cc1ccccc1N1C(=O)c2cc(S(N)(=O)=O)c(Cl)cc2N[C@H]1C`, for which the activity, negative = inhibition is 0.243% [at 25.6 µM].

As for `O=S(=O)(c1cnccc1N1CCN(/N=C/c2ccccc2)CC1)N1CCCCC1`, the AC50 result was “inactive”.

Consider `COCCn1c(=O)c(CCc2ccccc2)nc2cnc(N(C)C)nc21`, for which the concentration at half-maximal activity (AC50) was 1.26 µM (active).

With `O=C(NCCCN1CCOCC1)c1cc(C(=O)C2CC2)c[nH]1`, the AC50 is 17.8 µM (active).

With `Cc1ccc(OCC(=O)Nc2ccc(S(=O)(=O)Nc3onc(C)c3C)cc2)cc1`, the AC50 result is “inactive”.

`COc1cc(/C=C(/NC(=O)c2ccccc2Cl)C(=O)O)cc(OC)c1OC`: the AC50 entry is “inactive”.

As for `CN(C)c1ncc2nc(-c3ccc(F)cc3)c(=O)n(C3CC3)c2n1`, the AC50 is 1.58 µM (active).

Turning to `COc1ccc(C(=O)Nc2cccc(/C(C)=N/NC(=O)c3ccc([N+](=O)[O-])cc3)c2)cc1OC`, the AC50 entry is “inactive”.

Consider `COc1ccccc1-c1cncnc1NCc1cccc(C)c1`, for which the AC50 is 5.01 µM (active).

As to `COc1cc2c(cc1OC)[C@H](c1ccccc1)CN(C)CC2`, the AC50 result is “inactive”.

For the compound `COC(=O)c1scc(C)c1NC(=O)Cc1ccccc1`, the AC50 was 12.6 µM (active).

Turning to `CCCNC(=O)N1CCC(C(=O)c2ccc(F)cc2)CC1`, the AC50 entry is “inactive”.

Turning to `CCN(CC)CCC(=O)Nc1ccc2c(c1)N(C(=O)CN(CC)CC)c1ccccc1CC2`, the AC50 entry is “inactive”.

Turning to `COc1ccc(CNc2ccnc(-c3ccccc3C(F)(F)F)n2)c(OC)c1`, the AC50 is 15.8 µM (active).

Regarding `CCOC(=O)CSc1nc(-c2ccccc2)nc2ccccc12`, the AC50 is 0.501 µM (active).

In the case of `CCSC1=C(C#N)C2(CCCCC2)C(C#N)=C(N)N1`, the AC50 is 12.6 µM (active).

On to `COc1ccc(-c2coc3cc(OC)cc(O)c3c2=O)cc1`, for which the AC50 was 3.16 µM (active).

In the case of `CCOc1ccc(NC(=O)N2CCC(C(N)=O)(N3CCCCC3)CC2)cc1`, the AC50 result is “inactive”.

In the case of `COCCNc1nc(-c2ccccc2C(F)(F)F)nc2ccccc12`, the AC50 was 1.26 µM (active).

Turning to `Cc1ccc(NC(=O)C2(NC(=O)c3cccc(N4C(=O)CSC4c4ccccc4)c3)CCCCC2)cc1` (configuration not stated), the AC50 entry is “inactive”.

As for `COc1ccc(-n2c(=O)c(-c3cccc(C#N)c3)nc3cnc(N4CCNCC4)nc32)cc1`, the AC50 was 15.8 µM (active).
